Among all 1,800 compounds or so, about 410 (23%) were called active. No rule for the calls is given here. Not all results are given here. Entries with a potency or affinity are not part of this list.
Test: Vero cell cytotoxicity, cytotoxicity control for flavivirus capping enzyme inhibitors (AID 588742)
Conditions: Vero cells viability, cytotoxicity counter-screen; series mostly up to 40 µM

SMILES	outcome
Cc1cc(SCC(=O)c2cccc([N+](=O)[O-])c2)nc(=O)[nH]1	inactive
Cc1[nH]n(-c2ccccc2)c(=O)c1C(c1cccc([N+](=O)[O-])c1)c1c(C)[nH]n(-c2ccccc2)c1=O	inactive
O=c1nc(/C=C/c2cc([N+](=O)[O-])ccc2Cl)cc(C(F)(F)F)[nH]1	inactive
Cc1ccc(S(=O)(=O)NN2C(=O)/C(=C/c3cccs3)SC2=S)cc1	inactive
CC1=NN(c2ccccc2)C(=O)C1=Cc1ccccc1	inactive
COc1cc(NC(=O)c2ccco2)c(OC)cc1NC(=O)CCC(=O)Nc1cc(C)ccc1C	inactive
COc1cc(/C=C2/SC(=S)N(CC(=O)O)C2=O)ccc1OCC(=O)Nc1ccc(C)c(C)c1	inactive
CCOC(=O)/C(=C\c1cn(C)c2ccccc12)[N+](=O)[O-]	inactive
CCOc1cc(/C=C2\C(=O)ON=C2c2ccccc2)ccc1OC	inactive
O=C1C(Cl)=C(N2CCOCC2)C(=O)N1c1ccccc1	inactive
Cc1cc(NS(=O)(=O)c2ccc(Nc3nc(-c4sc(N)nc4C)cs3)cc2)no1	inactive
CCc1sc(C(C2C(=O)CC(C)(C)CC2=O)C2C(=O)CC(C)(C)CC2=O)cc1[N+](=O)[O-]	inactive
Cc1ccc(CNC(=O)CSc2n[nH]c(N)n2)cc1	inactive
CCCCC(NC(=O)Cc1c(C)c2cc3c(-c4ccccc4)coc3c(C)c2oc1=O)C(=O)O (centres undefined)	inactive
Oc1ccc(N=Nc2ccccc2-c2nn[nH]n2)c(O)c1	inactive
CC(C)OP(=O)(OC(C)C)C1(NS(=O)(=O)c2ccc(Cl)cc2)C=C(Cl)C(=O)C(Cl)=C1	inactive
CC1=NN(c2ccc(Br)cc2)C(=O)/C1=C/c1ccc(-c2ccccc2C(=O)O)o1	inactive
Cc1ccccc1-c1ncc(CN2CCN(C3CCCCC3)C(CCO)C2)cn1 (centres undefined)	inactive
CC1(C)Cc2c(C#N)c(N)sc(=S)c2CS1	inactive
COc1ccc(N2C(=O)C3CCCN3C2c2cccc(Br)c2)cc1 (centres undefined)	inactive
O=[N+]([O-])c1ccc(N/N=C/c2ccc(O)c(O)c2O)c(S(=O)(=O)N2CCOCC2)c1	inactive
O=C(CCc1ccc(S(=O)(=O)N2CCOCC2)cc1)N/N=C/c1ccc(O)c(O)c1O	inactive
Oc1ccc2ccccc2c1C=NC12CN3CCN(CN(C3)C1)C2	inactive
O=C(O)c1ccc(N(c2ccccc2)c2ccccc2)cc1	inactive
CCN(CC)c1ccc(SS(=O)(=O)O)cc1	inactive

SMILES	outcome
COc1ccccc1CNC(=O)CN1C(=O)N(C)C2(CCCCC2)C1=O	inactive
O=c1[nH]n2c(=O)c3c([nH]c2c1N=Nc1cccc(Cl)c1)CCCC3	inactive
CC(C)CSC1=NSC2=NC(=O)/C(=C\c3ccccc3)C(=N)N12	inactive
Nc1ccc(N2CCOCC2)c2nonc12	inactive
CN(C)c1ccc(NC(=O)CCCc2ccccc2)cc1	inactive
Cc1ccccc1SCC(=O)OCC(=O)Nc1ccc(N(C)C)cc1	inactive
O=C(O)c1cccc(NC2=C(Cl)C(=O)c3ccccc3C2=O)c1	inactive
O=C(O)c1ccc(COc2ccccc2C=C2C(=O)c3ccccc3C2=O)cc1	inactive
CC(=O)N(C(C)=O)N1C(=O)C2C3c4ccccc4C(c4ccccc43)C2C1=O (centres undefined)	inactive
O=C(CN1C(=O)/C(=C2\SC(=S)N(CCS(=O)(=O)O)C2=O)c2ccccc21)Nc1cccc(Br)c1	inactive
O=C1/C(=C/c2cccc(F)c2)SC(=S)N1NS(=O)(=O)c1ccccc1	inactive
CCNc1sc(C(=O)c2cccs2)c(N)c1C#N	inactive
CC(C)CN1C(=O)/C(=C/c2ccco2)NC1=S	inactive
Cc1cccc(OC(C)C(=O)OCC(=O)Nc2sccc2C(N)=O)c1 (centres undefined)	inactive
CC(=O)C1CCC2C3CCC4=CC(=O)CCC4(C)C3(Br)C(=O)CC12C (centres undefined)	inactive
COC(=O)CCC(=O)OC1(C)C(=O)C2=CN(Cc3ccccc3)C(c3ccc(OC)cc3)=CC2=C(Br)C1=O (centres undefined)	inactive
O=c1c([N+](=O)[O-])c(O)c2ccccc2n1Cc1ccccc1	inactive
Nc1nc(N=Nc2ccc(O)cc2)cc(=O)[nH]1	inactive
Cc1cc(C(=O)O)ccc1-c1ccc(/C=C2\NC(=O)N(Cc3ccc(F)cc3)C2=O)o1	inactive
CCS(=O)(=O)c1nc(S(=O)(=O)c2ccc(Cl)cc2)c(N2CCC(O)CC2)s1	inactive
O=C1C2C3CCCC3=C3CCCC3C2C(=O)N1c1cccc(Cl)c1 (centres undefined)	inactive
O=C(O)c1cccc(Nc2nc3ccccc3nc2NS(=O)(=O)c2cccs2)c1	inactive
Cc1ccc(N2NC(=O)/C(=C/c3ccc(-c4ccc(Cl)c(C(=O)O)c4)o3)C2=O)cc1C	inactive
COc1cccc(/C=C2\C(=O)C(=O)c3ccccc32)c1	inactive
O=C1C(Cl)=C(Oc2ccccc2)C(=O)c2ccccc21	inactive

SMILES	outcome
CC(=O)OCC1=C(C(=O)O)N2C(=O)C(NC(=O)c3ccc(COc4cccc(Cl)c4Cl)o3)C2SC1 (centres undefined)	inactive
O=C(NCCCN1CCOCC1)c1ccc(NS(=O)(=O)c2ccccc2)cc1	inactive
O=C(c1c(F)cccc1F)N1CCCC1	inactive
Oc1ccc(/C=N/Nc2ccc(Cl)nn2)c(O)c1O	inactive
C#CCOc1ccc(/C=C2/C(=O)N(c3ccc(S(N)(=O)=O)cc3)N=C2C)cc1OC	inactive
O=C(CCN1C(=O)/C(=C\c2ccccc2F)SC1=S)Nc1ccc(C(=O)O)c(O)c1	inactive
COC(=O)c1sc(N2C(=O)C(O)=C(C(=O)c3ccc(C)o3)C2c2ccc([N+](=O)[O-])cc2)nc1C (centres undefined)	inactive
CC[n+]1c(/C=C2\C=C(C)CC(C)(C)C2)sc2ccccc21	inactive
O=C(O)c1cccc(N2C(=O)c3cc([N+](=O)[O-])cc4cc([N+](=O)[O-])cc(c34)C2=O)c1	inactive
CC1=NN(c2ccccc2)C(=O)/C1=C\c1ccc(Oc2ccc([N+](=O)[O-])cc2[N+](=O)[O-])cc1	inactive
O=C(c1cccc(S(=O)(=O)N2CCOCC2)c1)N(Cc1ccc(F)cc1)Cc1ccco1	inactive
Cc1ccc(C2/C(=C(/O)c3ccc(Br)cc3)C(=O)C(=O)N2Cc2ccco2)o1 (centres undefined)	inactive
CCc1ccc([C@@H]2CC=C(C(=O)O)[C@H](c3ccc(C)cc3)N2S(=O)(=O)c2ccc(C)cc2)cc1	inactive
O=C(O)/C=C/C(=O)c1c(-c2ccccc2)[nH]c2ccccc12	inactive
CCc1ccc(NC(=O)C2=CC=CN3CCS(=O)(=O)N=C23)cc1	inactive
Cc1noc(NS(=O)(=O)c2ccc(NC(=O)c3ccccc3NS(=O)(=O)c3ccc(F)c(F)c3)cc2)c1C	inactive
O=C1C(Cl)=C(N2CCOCC2)C(=O)N1c1ccc(Br)cc1	inactive
Cc1ccc(C)c(OCC(=O)NCC2COc3ccccc3O2)c1 (centres undefined)	inactive
COc1nc(OC)nc(N2CCC(C(=O)NC3CC3)CC2)n1	inactive
O=C(O)CN1C(=O)/C(=C\c2cc(Br)ccc2OCc2ccc(Cl)cc2)SC1=S	inactive
O=C(O)CCN1C(=O)/C(=C\c2cccc(Oc3ccccc3)c2)SC1=S	inactive
COc1cc(/C=C2/S/C(=N/S(=O)(=O)c3ccccc3)NC2=O)c([N+](=O)[O-])cc1OC	inactive
O=C1OC(c2ccccc2)(c2cc(Br)c(O)c(Br)c2)c2ccccc21 (centres undefined)	inactive
O=C(O)C(Cc1ccccc1)N1C(=O)c2c(Cl)c(Cl)c(Cl)c(Cl)c2C1=O (centres undefined)	inactive

Source: PubChem BioAssay AID588742 (Southern Research Specialized Biocontainment Screening …, 2011)
